PubChem BioAssay (NCI)
This is part of a sample that, as a whole, favours compounds with a hit. Of some 83,000 tested, about 20% had one in any assay.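 For each line, cells grew in 96-well plates with the test compound present at a single concentration for 48 hours.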 Calls of active or inactive are those of the source. How the source made its calls: active means growth percent below 10; inactive means the rest.

Key:
Test in all cases: NCI-60 one-dose screen, 48 h (100 = growth as untreated, 0 = no growth, -100 = all killed)
Conditions in all cases: 10 µM unless noted
T-47D breast = system: T-47D breast
BT-549 breast = system: BT-549 breast
MDA-MB-435 melanoma = system: MDA-MB-435 melanoma
SW-620 colon = system: SW-620 colon
MCF7 breast = system: MCF7 breast
HCT-116 colon = system: HCT-116 colon
HCC-2998 colon = system: HCC-2998 colon
KM12 colon = system: KM12 colon

Measured: growth

CN(C)c1ccc([C@@H](C(=O)Nc2cccc([N+](=O)[O-])c2)N(C(=O)c2cc3ccccc3[nH]2)c2cccc([N+](=O)[O-])c2)cc1
inactive: T-47D breast 84% | BT-549 breast 95.4% | MDA-MB-435 melanoma 108% | SW-620 colon 98.7% | MCF7 breast 89.6% | HCT-116 colon 90.4% | HCC-2998 colon 107% | KM12 colon 103%

COC(=O)[C@@]12CC=C(C)[C@]3(C[C@H](c4ccoc4)OC3=O)[C@H]1C=C[C@@H](O)[C@@]2(O)C(=O)OC
inactive: T-47D breast 110% | BT-549 breast 110% | MDA-MB-435 melanoma 102% | SW-620 colon 113% | MCF7 breast 101% | HCT-116 colon 97.7% | HCC-2998 colon 101% | KM12 colon 103%

COC(=O)c1c2c(c[n+]([O-])c1C)C(=O)C=C(NCc1ccccc1)C2=O
active: T-47D breast -47.7% | BT-549 breast -87.3% | MDA-MB-435 melanoma -86.5% | SW-620 colon -78.9% | MCF7 breast -57.3% | HCT-116 colon -79.5% | HCC-2998 colon -89.5% | KM12 colon -83.2%

O=C1CCCC1[n+]1ccccc1 (stereo not drawn)
inactive: T-47D breast 43.5% | BT-549 breast 84.3% | MDA-MB-435 melanoma 106% | SW-620 colon 117% | MCF7 breast 93% | HCT-116 colon 79.6% | HCC-2998 colon 107% | KM12 colon 97.6%

NC(=O)c1ccccc1OCC(=O)Nc1ccc(Cl)c(Cl)c1
inactive: T-47D breast 79.8% | BT-549 breast 93.2% | MDA-MB-435 melanoma 103% | SW-620 colon 102% | MCF7 breast 79.7% | HCT-116 colon 100% | HCC-2998 colon 103% | KM12 colon 100%

COC(=O)[C@@]1(C)CC[C@]2(C)CC[C@]3(C)C4=CC=C5C(=CC(=O)C(O)=C5C)[C@]4(C)[C@@H](O)C[C@@]3(C)[C@@H]2C1
active: T-47D breast -13.7% | SW-620 colon -10.4% | HCT-116 colon 0.149%
inactive: BT-549 breast 35.5% | MDA-MB-435 melanoma 15.9% | MCF7 breast 17.6% | HCC-2998 colon 37.7% | KM12 colon 77.6%

O=c1cc(C(F)(F)F)c2cc(-c3cc4ccccc4c(=O)o3)c(O)cc2o1
inactive: T-47D breast 49.4% | BT-549 breast 63.6% | MDA-MB-435 melanoma 72.8% | SW-620 colon 86.1% | MCF7 breast 77.4% | HCT-116 colon 71.7% | HCC-2998 colon 92.8% | KM12 colon 76.5%

Cc1cccc(NC(=O)N/C(N)=N/c2nc3ccccc3s2)c1
inactive: T-47D breast 35.5% | BT-549 breast 57.2% | SW-620 colon 34.3% | MCF7 breast 21.9% | HCT-116 colon 23.8% | HCC-2998 colon 56.4% | KM12 colon 25.1%
active: MDA-MB-435 melanoma 2.83%

Cc1nn(C)c2ncnc(N/N=C/c3cccc(O)c3O)c12
inactive: T-47D breast 19% | BT-549 breast 30.8% | MDA-MB-435 melanoma 24.4% | SW-620 colon 26.7% | MCF7 breast 15% | HCT-116 colon 18% | HCC-2998 colon 38.2% | KM12 colon 21.5%

COc1ccc(C2[C@@H](c3ccccc3)C(=O)N2c2cc(OC)c(OC)c(OC)c2)cc1F (stereo partly drawn)
active: BT-549 breast -2.79% | MDA-MB-435 melanoma -23% | HCT-116 colon 3.36%
inactive: T-47D breast 61.7% | SW-620 colon 24.2% | MCF7 breast 12.5% | HCC-2998 colon 15.1% | KM12 colon 13.2%

CC/C(=C(/c1ccc(O)cc1)c1ccc(OCCN2CCCCC2)cc1)c1ccc(OC)cc1
inactive: T-47D breast 43.4% | BT-549 breast 79.2% | MDA-MB-435 melanoma 13.2% | SW-620 colon 73.5% | MCF7 breast 11.5% | HCT-116 colon 27.9% | HCC-2998 colon 87.2% | KM12 colon 52.4%

COc1cc(C=Nc2oc(-c3ccccc3)c(-c3ccccc3)c2C#N)cc(CN2CCCC2)c1O
inactive: T-47D breast 85.7% | BT-549 breast 109% | MDA-MB-435 melanoma 104% | SW-620 colon 95.9% | MCF7 breast 96.4% | HCT-116 colon 95.4% | HCC-2998 colon 111% | KM12 colon 102%

C=C1SC(=Nc2ccccc2Cl)N(C(=O)c2sc3ccccc3c2Cl)C1(C)C
inactive: T-47D breast 34.7% | BT-549 breast 85.2% | MDA-MB-435 melanoma 99.1% | SW-620 colon 68% | MCF7 breast 21.2% | HCT-116 colon 54% | HCC-2998 colon 72.9% | KM12 colon 29%

CCNC(=O)N1CCc2c(Br)c3c(c(OC)c2C1Cc1ccc(OC)cc1)OCO3 (stereo not drawn)
inactive: T-47D breast 20.6% | BT-549 breast 30% | SW-620 colon 19% | MCF7 breast 12.2% | HCT-116 colon 20.9% | HCC-2998 colon 71.3% | KM12 colon 22%
active: MDA-MB-435 melanoma -9.57%

CCN(CC)CCOc1ccc(/C(=C(\C)Cc2ccc(OC)cc2)c2ccc(OC(=O)NCc3ccccc3)cc2)cc1
inactive: T-47D breast 40.6% | BT-549 breast 77.4% | MDA-MB-435 melanoma 40.7% | SW-620 colon 57.6% | MCF7 breast 20.6% | HCT-116 colon 25.3% | HCC-2998 colon 70.6% | KM12 colon 63.4%

COC1C(O)CC(OC2CC(OC3CC(O[C@@H]4C(=O)c5c(cc6cc(OC7CC(OC8CC(O)C(O)C(C)O8)C(O)C(C)O7)c(C)c(O)c6c5O)CC4[C@H](OC)C(=O)O)OC(C)C3O)OC(C)C2O)OC1C (stereo partly drawn)
inactive: T-47D breast 25.5% | BT-549 breast 21.4% | MDA-MB-435 melanoma 28.8% | SW-620 colon 32% | MCF7 breast 10.1% | HCT-116 colon 15.4% | HCC-2998 colon 38.6% | KM12 colon 22.9%
